Experimental data as given in PubChem BioAssay AID1159580 (chemical genetic matrix, 2015).
Out of some 5,500 compounds screened, about 2,000 (36%) were called active. Inconclusive results (about 18%) are left out. Cut-off read from the data, not from the text of the source: active = normalized growth mostly below about 0.91 (no sharp cut-off); inconclusive = no clear call, values can overlap the other calls; inactive = mostly above about 0.92. Some of the results follow.

Test: chemical genetic growth profiling, strain panel (AID 1159580);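 note: tested at 20 µM; growth read once vehicle control cultures reached saturation at 30 °C; 1 = growth at the plate median or of vehicle wells; lower values mean less growth of the strain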
Conditions: growth OD

Measured: normalized growth

Cc1ccnc(NS(=O)(=O)c2ccc(N)cc2)n1
inactive: S. cerevisiae deletion strains, locus YJR075W, strain HOC1, active compounds read low 1.02 | S. cerevisiae deletion strains, locus YKL009W, strain mrt4, active compounds read low 1.01 | S. cerevisiae deletion strains, locus YKL068W, active compounds read low 1 | S. cerevisiae deletion strains, locus YKL085W, strain MDH1 (second series), active compounds read low 1.01 | S. cerevisiae deletion strains, locus YKL085W, strain MDH1, active compounds read low 1.01 | S. cerevisiae deletion strains, locus YKL160W, strain elf1, active compounds read low 1.01 | S. cerevisiae deletion strains, locus YKL190W, strain CNB1, active compounds read low 0.985 | S. cerevisiae deletion strains, locus YKR001C, strain vps1, active compounds read low 1.02 | S. cerevisiae deletion strains, locus YKR026C, strain gcn3, active compounds read low 1.01 | S. cerevisiae deletion strains, locus YKR091W, strain srl3, active compounds read low 0.998 | S. cerevisiae deletion strains, locus YLL001W, strain dnm1, active compounds read low 1.01 | S. cerevisiae deletion strains, locus YLL026W, active compounds read low 1 | S. cerevisiae deletion strains, locus YLL041C, strain sdh2, active compounds read low 1 | S. cerevisiae deletion strains, locus YLR027C, strain aat2, active compounds read low 1 | S. cerevisiae deletion strains, locus YLR039C, strain RIC1, active compounds read low 1.04 | S. cerevisiae deletion strains, locus YLR058C, strain SHM2, active compounds read low 1.02 | S. cerevisiae deletion strains, locus YLR102C, strain apc9, active compounds read low 1.01 | S. cerevisiae deletion strains, locus YLR113W, strain HOG1, active compounds read low 0.984 | S. cerevisiae deletion strains, locus YLR221C, strain rsa3, active compounds read low 0.98 | S. cerevisiae deletion strains, locus YLR258W, strain gsy2, active compounds read low 0.975 | S. cerevisiae deletion strains, locus YLR262C, strain YPT6 (second series), active compounds read low 1.04 | S. cerevisiae deletion strains, locus YLR262C, strain YPT6, active compounds read low 1.05 | S. cerevisiae deletion strains, locus YLR268W, strain sec22, active compounds read low 1.03 | S. cerevisiae deletion strains, locus YLR320W, strain mms22, active compounds read low 0.961 | S. cerevisiae deletion strains, locus YLR330W, strain CHS5, active compounds read low 1.01 | S. cerevisiae deletion strains, locus YLR342W, strain FKS1 (second series), active compounds read low 1 | S. cerevisiae deletion strains, locus YLR342W, strain FKS1, active compounds read low 1.01 | S. cerevisiae deletion strains, locus YLR357W, strain rsc2, active compounds read low 1.04 | S. cerevisiae deletion strains, locus YLR370C, strain arc18, active compounds read low 1 | S. cerevisiae deletion strains, locus YLR371W, strain rom2, active compounds read low 1.01 | S. cerevisiae deletion strains, locus YLR384C, strain iki3, active compounds read low 1.01 | S. cerevisiae deletion strains, locus YLR418C, strain cdc73, active compounds read low 1.07 | S. cerevisiae deletion strains, locus YML016C, strain PPZ1, active compounds read low 1.01 | S. cerevisiae deletion strains, locus YML032C, strain rad52, active compounds read low 1.01 | S. cerevisiae deletion strains, locus YML120C, strain ndi1, active compounds read low 1.02 | S. cerevisiae deletion strains, locus YML124C, strain tub3, active compounds read low 1.01 | S. cerevisiae deletion strains, locus YMR058W, strain fet3, active compounds read low 1 | S. cerevisiae deletion strains, locus YMR078C, strain ctf18, active compounds read low 1.01 | S. cerevisiae deletion strains, locus YMR125W, strain sto1, active compounds read low 0.995 | S. cerevisiae deletion strains, locus YMR129W, active compounds read low 0.998 | S. cerevisiae deletion strains, locus YMR205C, strain PFK2, active compounds read low 1.01 | S. cerevisiae deletion strains, locus YMR223W, strain ubp8, active compounds read low 1 | S. cerevisiae deletion strains, locus YMR231W, strain pep5, active compounds read low 1 | S. cerevisiae deletion strains, locus YMR263W, strain SAP30, active compounds read low 0.996 | S. cerevisiae deletion strains, locus YMR307W, strain GAS1, active compounds read low 1.01 | S. cerevisiae deletion strains, locus YNL067W, strain RPL9B, active compounds read low 1.02 | S. cerevisiae deletion strains, locus YNL071W, strain lat1, active compounds read low 0.987 | S. cerevisiae deletion strains, locus YNL128W, strain TEP1, active compounds read low 1.02 | S. cerevisiae deletion strains, locus YNL153C, strain GIM3, active compounds read low 1.01 | S. cerevisiae deletion strains, locus YNL183C, strain NPR1, active compounds read low 0.972 | S. cerevisiae deletion strains, locus YNL209W, strain ssb2, active compounds read low 0.982 | S. cerevisiae deletion strains, locus YNL233W, strain BNI4, active compounds read low 1.01 | S. cerevisiae deletion strains, locus YNL248C, strain rpa49, active compounds read low 1.01 | S. cerevisiae deletion strains, locus YNL250W, strain rad50, active compounds read low 1.03 | S. cerevisiae deletion strains, locus YNL271C, strain bni1, active compounds read low 1.02 | S. cerevisiae deletion strains, locus YNL298W, strain CLA4, active compounds read low 1.02 | S. cerevisiae deletion strains, locus YNL307C, strain MCK1, active compounds read low 1.02 | S. cerevisiae deletion strains, locus YNL322C, strain KRE1 (second series), active compounds read low 0.998 | S. cerevisiae deletion strains, locus YNL322C, strain KRE1, active compounds read low 1 | S. cerevisiae deletion strains, locus YNR049C, strain mso1, active compounds read low 1.01 | S. cerevisiae deletion strains, locus YNR052C, strain pop2, active compounds read low 1.03 | S. cerevisiae deletion strains, locus YOL006C, strain TOP1, active compounds read low 1.03 | S. cerevisiae deletion strains, locus YOL012C, strain htz1 1.03 | S. cerevisiae deletion strains, locus YOL147C, strain pex11, active compounds read low 1.02 | S. cerevisiae deletion strains, locus YOR001W, strain rrp6, active compounds read low 1.01 | S. cerevisiae deletion strains, locus YOR061W, strain CKA2, active compounds read low 1.01 | S. cerevisiae deletion strains, locus YOR069W, strain VPS5, active compounds read low 1.01 | S. cerevisiae deletion strains, locus YOR070C, strain gyp1, active compounds read low 0.989 | S. cerevisiae deletion strains, locus YOR080W, strain dia2, active compounds read low 1.01 | S. cerevisiae deletion strains, locus YOR083W, strain WHI5, active compounds read low 0.979 | S. cerevisiae deletion strains, locus YOR106W, strain vam3, active compounds read low 0.975 | S. cerevisiae deletion strains, locus YOR136W, strain idh2, active compounds read low 1.01 | S. cerevisiae deletion strains, locus YOR144C, strain elg1, active compounds read low 1.02 | S. cerevisiae deletion strains, locus YOR184W, strain ser1, active compounds read low 1.03 | S. cerevisiae deletion strains, locus YOR231W, strain MKK1, active compounds read low 0.98 | S. cerevisiae deletion strains, locus YOR265W, strain rbl2, active compounds read low 1.01 | S. cerevisiae deletion strains, locus YOR270C, strain vph1, active compounds read low 1.04 | S. cerevisiae deletion strains, locus YOR290C, strain snf2, active compounds read low 0.964 | S. cerevisiae deletion strains, locus YOR316C, strain cot1, active compounds read low 1.01 | S. cerevisiae deletion strains, locus YPL051W, strain arl3, active compounds read low 1.01 | S. cerevisiae deletion strains, locus YPL055C, strain LGE1, active compounds read low 0.988 | S. cerevisiae deletion strains, locus YPL078C, strain atp4, active compounds read low 1.03 | S. cerevisiae deletion strains, locus YPL106C, strain sse1, active compounds read low 0.968 | S. cerevisiae deletion strains, locus YPL240C, strain hsp82, active compounds read low 0.989 | S. cerevisiae deletion strains, locus YPL241C, strain CIN2, active compounds read low 1.01 | S. cerevisiae deletion strains, locus YPL256C, strain CLN2, active compounds read low 0.965 | S. cerevisiae deletion strains, locus YPR119W, strain clb2, active compounds read low 1.01 | S. cerevisiae deletion strains, locus YPR141C, strain kar3, active compounds read low 1.03 | S. cerevisiae deletion strains, locus YPR163C, strain tif3, active compounds read low 1.03 | S. cerevisiae deletion strains, locus YPR167C, strain met16, active compounds read low 1 | S. cerevisiae deletion strains, strain wtn01, active compounds read low 1.02 | S. cerevisiae strains, strain wild type, active compounds read low 0.999
